Among the test systems are SR leukemia; RPMI-8226 leukemia; OVCAR-8 ovarian; OVCAR-5 ovarian; OVCAR-4 ovarian; SK-OV-3 ovarian; IGROV1 ovarian; OVCAR-3 ovarian; HS 578T breast; NCI/ADR-RES ovarian.
Holding throughout (test): NCI-60 one-dose screen, 48 h (100 = growth as untreated, 0 = no growth, -100 = all killed)
What all share (settings): 10 µM unless noted

These results are taken from PubChem BioAssay (NCI).

This is part of a sample that, as a whole, favours compounds with a hit. Of some 83,000 tested, about 20% had one in any assay.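 For each line, cells grew in 96-well plates with the test compound present at a single concentration for 48 hours.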 A number with no mark means an inactive call. Calls of active or inactive are those of the source. Rule for the calls: active = growth percent below 10; inactive = the rest.

With `O=C(CSc1nc(-c2ccccc2)[nH]c1S(=O)(=O)c1ccccc1)NC1CC1`, the growth in the test on SR leukemia was 92.1%; in the test with RPMI-8226 leukemia, 90.1%; in the test with OVCAR-8 ovarian it was 97.2%; in the test on OVCAR-5 ovarian, 109%; with OVCAR-4 ovarian it was 95%; in the test with SK-OV-3 ovarian it was 13.4%. Besides, the growth with IGROV1 ovarian was 107%; with OVCAR-3 ovarian it was 102%; with HS 578T breast it was 99.2%; in the test with NCI/ADR-RES ovarian, 83.1%.
For `O=C(Cn1cc(CN2C(=O)c3ccccc3S2(=O)=O)nn1)Nc1nc2ccccc2s1`, the growth in the test on SR leukemia was 121%; with RPMI-8226 leukemia, 107%; in the test with OVCAR-8 ovarian, 102%; with OVCAR-5 ovarian it was 101%; in the test with OVCAR-4 ovarian, 100%; with SK-OV-3 ovarian, 79%. For the same molecule, the growth in the test on IGROV1 ovarian is 93.4%; in the test on OVCAR-3 ovarian, 102%; in the test with HS 578T breast, 110%; in the test on NCI/ADR-RES ovarian it was 97.6%.
On to `COc1ccc2[nH]cc(-c3nc(-c4cn(C)c5c(Cl)nccc45)cs3)c2c1`, for which the growth in the test on SR leukemia is 13.9%; in the test with RPMI-8226 leukemia it was 44.7%; in the test on OVCAR-8 ovarian, 22.9%; in the test on OVCAR-5 ovarian, 97.4%; in the test with OVCAR-4 ovarian it was 68.8%; in the test with SK-OV-3 ovarian, 60.1%. Further, the growth in the test on IGROV1 ovarian was 71.3%; with OVCAR-3 ovarian, 77.6%; in the test with HS 578T breast, 54.3%; in the test on NCI/ADR-RES ovarian it was 11.1%.
Regarding `COc1ccc(-c2nc(/C=C3\SC(=NCc4ccccc4)NC3=O)c3ccccn23)cc1`, the growth with SR leukemia was 3.32% (active); in the test with RPMI-8226 leukemia it was -3.83% (active); in the test with OVCAR-8 ovarian, -24.6% (active); with OVCAR-5 ovarian, -15% (active); in the test with OVCAR-4 ovarian, -71.9% (active); in the test with SK-OV-3 ovarian, -46.7% (active). Also, the growth in the test on IGROV1 ovarian was -44.7% (active); in the test on OVCAR-3 ovarian, -88.5% (active); in the test with HS 578T breast, -35.3% (active); with NCI/ADR-RES ovarian it was -4.46% (active).
For the molecule `COc1ccc(C(=O)C2C(c3ccc(OC)cc3)CN(C)C23C(=O)Nc2ccccc23)cc1` (stereo not given), the growth in the test with SR leukemia was 98%; with RPMI-8226 leukemia, 88.6%; with OVCAR-8 ovarian, 95.5%; in the test with OVCAR-5 ovarian, 88.6%; with OVCAR-4 ovarian, 83.6%; in the test on SK-OV-3 ovarian, 91.4%. Further, the growth was 80.8% in the test with IGROV1 ovarian, 97.8% with OVCAR-3 ovarian, 93.2% in the test on HS 578T breast and 76.7% with NCI/ADR-RES ovarian.
On to `O=C1Nc2ccc(Br)cc2/C1=N/c1n[nH]c(=S)s1`, for which the growth with SR leukemia is 83.5%; in the test with RPMI-8226 leukemia, 103%; in the test with OVCAR-8 ovarian, 95%; with OVCAR-5 ovarian it was 110%; in the test on OVCAR-4 ovarian, 108%; in the test on SK-OV-3 ovarian, 93.2%. For the same molecule, the growth was 105% in the test with IGROV1 ovarian, 104% with OVCAR-3 ovarian, 93.9% in the test with HS 578T breast and 95.7% with NCI/ADR-RES ovarian.
Take `O=C1c2cc(Cl)ccc2S(=O)(=O)c2c(NCCCNCCO)nc3ccccc3c21`: the growth in the test with SR leukemia is -9.98% (active); in the test with RPMI-8226 leukemia, -22.2% (active); with OVCAR-8 ovarian, -5.81% (active); with OVCAR-5 ovarian, -18% (active); with OVCAR-4 ovarian, -32.2% (active); in the test with SK-OV-3 ovarian, 75.7%. Besides, the growth with IGROV1 ovarian was 8.88% (active); in the test with OVCAR-3 ovarian it was -91.9% (active); with HS 578T breast, -2.81% (active); in the test on NCI/ADR-RES ovarian, 40.6%.
In the case of `O=Nc1c(-c2c(O)[nH]c3ncccc23)[nH]c2ccccc12`, the growth with SR leukemia was 32.8%; in the test with RPMI-8226 leukemia it was 69.5%; in the test on OVCAR-8 ovarian, 79.6%; in the test on OVCAR-5 ovarian, 67.7%; in the test with OVCAR-4 ovarian, 66.7%; in the test on SK-OV-3 ovarian, 6.5% (active). The growth in the test with IGROV1 ovarian is -25.3% (active); with OVCAR-3 ovarian, 69.3%; with HS 578T breast, -9.72% (active); in the test on NCI/ADR-RES ovarian it was 71.8%.
In the case of `CCOC(=O)c1cn2ncnc(Oc3ccc(NC(=O)NC4CCCCC4)c(Cl)c3)c2c1C`, the growth with SR leukemia was 73.8%; in the test on RPMI-8226 leukemia, 90.9%; in the test with OVCAR-8 ovarian, 74%; with OVCAR-5 ovarian it was 93.5%; in the test on OVCAR-4 ovarian it was -0.664% (active); in the test on SK-OV-3 ovarian, 108%. Also, the growth in the test with IGROV1 ovarian was 81.4%; with OVCAR-3 ovarian, 109%; in the test with HS 578T breast it was 36.1%; with NCI/ADR-RES ovarian, 59%.
For `COc1ccc(C(=O)Nc2ncc(Cc3cccc(Cl)c3)s2)cc1OC`, the growth with SR leukemia is 17%; with RPMI-8226 leukemia, 21.3%; in the test with OVCAR-8 ovarian it was 35.6%; in the test on OVCAR-5 ovarian, 49.3%; in the test with OVCAR-4 ovarian, 60.2%; in the test on SK-OV-3 ovarian it was 34.9%. Also, the growth in the test on IGROV1 ovarian is 40.2%; in the test with OVCAR-3 ovarian, 7.51% (active); in the test on HS 578T breast, 30.9%; in the test with NCI/ADR-RES ovarian, 20.9%.
On to `C=C1C(=O)O[C@H]2[C@H]1CC/C(COC(=O)NCc1ccc(Cn3c(=O)sn(CCI)c3=O)cc1)=C\CC[C@@]1(C)O[C@@H]21`, for which the growth with SR leukemia is -2.32% (active); with RPMI-8226 leukemia, 29.1%; in the test on OVCAR-8 ovarian, 89.4%; in the test with OVCAR-5 ovarian, 82%; with OVCAR-4 ovarian, 32.1%; in the test on SK-OV-3 ovarian, 109%. Further, the growth with IGROV1 ovarian was -75.5% (active); with OVCAR-3 ovarian, -55.4% (active); in the test on HS 578T breast it was 94.3%; in the test with NCI/ADR-RES ovarian it was 101%.
Take `CC(C)(C)n1cc(-c2ccnc(NCCNS(=O)(=O)c3cccc4ccccc34)c2)c(-c2cccc(F)c2)n1`: the growth in the test with SR leukemia is -20.7% (active); in the test on RPMI-8226 leukemia it was -31.8% (active); in the test on OVCAR-8 ovarian, 7.39% (active); in the test with OVCAR-5 ovarian, -15% (active); in the test on OVCAR-4 ovarian, -0.264% (active); with SK-OV-3 ovarian, 6.65% (active). For the same molecule, the growth with IGROV1 ovarian was 4.03% (active); in the test on OVCAR-3 ovarian, -68.6% (active); in the test on HS 578T breast it was -35.7% (active); with NCI/ADR-RES ovarian, -9.97% (active).
With `CC[C@@H](C(=O)[C@@H](C)[C@@H](O)[C@H](C)[C@@H]1O[C@@H]([C@@H](CC)C(=O)NCCc2ccc(F)cc2)CC[C@@H]1C)C1O[C@]2(C=CC(=O)[C@]3(CC[C@@](C)([C@H]4CC[C@](O)(CC)[C@H](C)O4)O3)O2)[C@H](C)C[C@@H]1C` (stereo not given in full), the growth in the test on SR leukemia is 41.9%; with RPMI-8226 leukemia, 7.59% (active); in the test on OVCAR-8 ovarian, 32.2%; in the test on OVCAR-5 ovarian, 67.7%; in the test on OVCAR-4 ovarian, -2.57% (active); in the test with SK-OV-3 ovarian, 44.7%. Further, the growth was 26.3% in the test on IGROV1 ovarian, 10.5% in the test on OVCAR-3 ovarian, 48.1% in the test on HS 578T breast and 29.6% in the test on NCI/ADR-RES ovarian.
